From PubChem BioAssay (NCATS)
Where “and” joins values, the source holds several entries; their conditions need not be identical. Equal values may be shown once. Results filed as inconclusive are left out. Calls of active or inactive are those of the source. The call rests on the fitted dose curve; in most records, active means well fitted curve in the direction sought with a large enough effect; inconclusive means small, poorly fitted or top-dose-only effect, or another doubt; inactive means no such curve, though single readings can be large; an effect the other way counts as inactive or inconclusive.

Legend:
[1] = biological target: Cytochrome P450 2D6 (Homo sapiens) (UniProt P10635); assay: qHTS Assay for Inhibitors and Substrates of Cytochrome P450 2D6 (AID 891); further: potency means the concentration at half of the fitted maximal effect; nearly all actives have a fitted effect of over 60% in size
Summary of the method: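 Human CYP2D6 (5 nM) with 30 uM Luciferin-ME EGE (at Km) in 100 mM KPO4, compound preincubated 10 min, then NADPH regeneration system for 60 min at room temperature. Luciferin read by luminescence; normalized to 1.43 uM quinidine.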

[2] = biological target: Luciferin 4-monooxygenase (Photinus pyralis) (UniProt P08659); assay: Biochemical firefly luciferase enzyme assay for NPC (AID 624030);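 further: purified P. pyralis luciferase at 10 nM with luciferin and ATP substrate; 0% = DMSO and -100% = full luciferase inhibition by PTC124 control; nearly all actives have a fitted effect of over 70% in size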
Summary of the method: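 Direct inhibition of firefly luciferase enzyme (10 nM final, 50 mM Tris Acetate) assessed by luminescence within 5 minutes. Percent activity scaled between DMSO and PTC124 positive control, with concentration-effect curves classified by fit quality and response.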

[3] = biological target: Phospholipid hydroperoxide glutathione peroxidase GPX4 (Homo sapiens) (UniProt P36969); assay: Primary qHTS Assay for Inhibitors of Recombinant Selenoprotein Glutathione Peroxidase 4 (GPX4) (AID 1845192); settings: outcome: dose series up to 50 µM unless noted; further: nearly all actives have a fitted effect of over 65% in size
Summary of the method: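 NADPH consumption, followed by fluorescence at 340/450 nm between 0 and 15 min, reports GPX4 activity via coupled glutathione reductase (100 nM). Enzyme 200 nM was pre-exposed to compound 30 min; 0.5 mM cumene hydroperoxide and 1 mM GSH served as substrates.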

[4] = tested on: 3D7; assay: qHTS profiling for inhibitors of Plasmodium falciparum proliferation (AID 504749); further: nearly all actives have a fitted effect of over 60% in size; further: potency means the concentration at half of the fitted maximal effect; settings: P. falciparum in erythrocytes, SYBR Green DNA, 72 h; series mostly up to 12.8 µM
Summary of the method: (§1)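 Three-day growth assay of blood-stage parasites in erythrocytes (0.3% parasitemia, 2.5% hematocrit) at 37 C, 5% CO2, quantified by SYBR Green DNA staining after overnight detergent lysis.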

[5] = tested on: CP191; assay: as above; settings: P. falciparum in erythrocytes, SYBR Green DNA, 72 h; series mostly up to 12.8 µM
Summary of the method: as §1

[6] = tested on: CP201; assay: as above; settings: P. falciparum in erythrocytes, SYBR Green DNA, 72 h; series mostly up to 12.8 µM
Summary of the method: as §1

[7] = tested on: CP262; assay: as above; settings: P. falciparum in erythrocytes, SYBR Green DNA, 72 h; series mostly up to 12.8 µM
Summary of the method: as §1

[8] = tested on: CP286; assay: as above; settings: P. falciparum in erythrocytes, SYBR Green DNA, 72 h; series mostly up to 12.8 µM
Summary of the method: as §1

[9] = tested on: DFO2036; assay: as above; settings: P. falciparum in erythrocytes, SYBR Green DNA, 72 h; series mostly up to 12.8 µM
Summary of the method: as §1

[10] = tested on: Dd2; assay: as above; settings: P. falciparum in erythrocytes, SYBR Green DNA, 72 h; series mostly up to 12.8 µM
Summary of the method: as §1

[11] = tested on: HB3; assay: as above; settings: P. falciparum in erythrocytes, SYBR Green DNA, 72 h; series mostly up to 12.8 µM
Summary of the method: as §1

[12] = tested on: PC49; assay: as above; settings: P. falciparum in erythrocytes, SYBR Green DNA, 72 h; series mostly up to 12.8 µM
Summary of the method: as §1

[13] = HepG2 viability counterscreen (readout 2: ATP content) against the NCATS DSHEA and TCM libraries (AID 1794840); further: 0% is about no effect
Summary of the method: (§2)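 1,000 HepG2 cells/well, 4 h attach; compounds ~24 h, 37C/5% CO2. Readout 1: GF-AFC 25 uM final, 30 min, fluorescence 380/510 nm. Readout 2: CellTiter-Glo, 30 min RT, luminescence.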

[14] = HepG2 viability counterscreen (readout 1: protease activity) against the NCATS DSHEA and TCM libraries (AID 1794841);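 further: cells exposed to compounds for about 24 h before the protease read; 0% is about no effect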
Summary of the method: as §2

[15] = biological target: Cytochrome P450 2D6 (Homo sapiens) (UniProt P10635); assay: qHTS for inhibitors of CYP2D6 against the NCATS DSHEA and TCM libraries (AID 1919972); further: potency means the concentration at half of the fitted maximal effect
Summary of the method: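 Steps: enzyme plus luciferin substrate dispensed; test substances pinned; 15 min RT; 1x NADPH regenerating solution added, 30–45 min RT protected from light; detection reagent, 30 min RT; luminescence measured. Minus-enzyme wells as background.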

[16] = KB-3-1 P-gp reporter qHTS against the NCATS DSHEA and TCM libraries (AID 1919975); further: 0% is about no effect
Summary of the method: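 CellTiter-Glo luminescence viability readout; KB-3-1 parental cells, 500/well, attached ~4 h, then compound for ~72 h, 37C, 5% CO2. Bortezomib intraplate control.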

[17] = qHTS Counterscreen for compound interference against the NCATS DSHEA and TCM libraries (AID 1919978); settings: firefly luciferase detection reagent interference, luminescence;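 further: compounds preincubated with 1 µM D-luciferin or buffer before detection reagent; % of control where 0% means no effect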
Summary of the method: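 Luminescence counterscreen for detection-kit interference: compounds at 19.5 nM–39.8 uM final, 15 min RT with 1 uM D-luciferin or buffer only; detection reagent added, 30 min RT, then read.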

[18] = Dual reporter qHTS for agonist of Pregnane X Receptor (hPXR) against the NCATS DSHEA and TCM libraries: Fluorescence readout (AID 1920058); further: 0% is about no effect
Summary of the method: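 hPXR-Luc HepG2 cells (2000/well) in phenol red-free medium with charcoal-stripped FBS attached for 5 h, then were exposed to compounds for about 24 h at 37 °C. Viability was read by CellTiter-Fluor fluorescence (Ex/Em 405/540 nm) after 1 h.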

[19] = Dual reporter qHTS for antagonist of Pregnane X Receptor (hPXR) against the NCATS DSHEA and TCM libraries: Fluorescence Readout (AID 1920061); further: 0% is about no effect
Summary of the method: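 HepG2 hPXR-Luc, 2000 cells/well, charcoal-stripped FBS medium; 5 h attach; RIF 2 uM final; 24 h 37C/5% CO2; CellTiter-Fluor 1 h, fluor 405/540; ONE-Glo 30 min RT, lum.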

[20] = biological target: Glutathione peroxidase 1 (Homo sapiens) (UniProt P07203); assay: Primary qHTS Assay for Inhibitors of Recombinant Selenoprotein Glutathione Peroxidase 1 (GPX1) (AID 1845191); settings: outcome: dose series up to 48.8 µM unless noted; further: nearly all actives have a fitted effect of over 65% in size
Summary of the method: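 10 nM GPX1 + cpd, 30 min RT; start w/ 1 mM GSH, 0.5 mM cumene hydroperoxide, 0.5 mM NADPH, 100 nM GR, 0.01% BSA; buffer 50 mM Tris-HCl pH 7.5, 2 mM EDTA, 150 mM NaCl; Fl 340/450, 0 & 15 min.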

Chain of Phospholipid hydroperoxide glutathione peroxidase GPX4 (Homo sapiens) (P36969 whole entry, looked up): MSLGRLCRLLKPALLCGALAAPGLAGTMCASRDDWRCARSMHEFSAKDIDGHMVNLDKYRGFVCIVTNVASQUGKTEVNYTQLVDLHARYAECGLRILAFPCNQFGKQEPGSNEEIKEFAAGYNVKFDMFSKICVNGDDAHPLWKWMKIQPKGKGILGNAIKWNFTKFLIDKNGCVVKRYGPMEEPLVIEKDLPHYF
Chain of Glutathione peroxidase 1 (Homo sapiens) (P07203 whole entry, looked up): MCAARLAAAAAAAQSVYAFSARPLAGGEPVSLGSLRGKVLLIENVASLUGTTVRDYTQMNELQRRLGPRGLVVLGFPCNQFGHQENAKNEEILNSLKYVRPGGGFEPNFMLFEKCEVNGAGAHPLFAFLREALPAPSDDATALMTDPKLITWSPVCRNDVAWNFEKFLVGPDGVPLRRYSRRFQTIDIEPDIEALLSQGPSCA
Chain of Cytochrome P450 2D6 (Homo sapiens) (P10635 whole entry, looked up): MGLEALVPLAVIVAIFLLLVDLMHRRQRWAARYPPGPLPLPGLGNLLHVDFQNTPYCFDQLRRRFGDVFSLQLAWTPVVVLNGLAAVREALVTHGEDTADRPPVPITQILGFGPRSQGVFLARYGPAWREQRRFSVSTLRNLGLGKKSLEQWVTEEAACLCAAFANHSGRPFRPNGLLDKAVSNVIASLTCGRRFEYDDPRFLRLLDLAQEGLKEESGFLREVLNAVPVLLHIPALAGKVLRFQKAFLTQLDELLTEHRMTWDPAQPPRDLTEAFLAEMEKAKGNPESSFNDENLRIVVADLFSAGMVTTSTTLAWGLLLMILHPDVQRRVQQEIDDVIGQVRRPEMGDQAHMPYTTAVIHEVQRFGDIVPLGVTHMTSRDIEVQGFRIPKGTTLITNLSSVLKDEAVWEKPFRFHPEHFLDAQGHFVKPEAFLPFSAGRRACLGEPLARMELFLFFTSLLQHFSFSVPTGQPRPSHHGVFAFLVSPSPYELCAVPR
Chain of Luciferin 4-monooxygenase (Photinus pyralis) (P08659 whole entry, looked up): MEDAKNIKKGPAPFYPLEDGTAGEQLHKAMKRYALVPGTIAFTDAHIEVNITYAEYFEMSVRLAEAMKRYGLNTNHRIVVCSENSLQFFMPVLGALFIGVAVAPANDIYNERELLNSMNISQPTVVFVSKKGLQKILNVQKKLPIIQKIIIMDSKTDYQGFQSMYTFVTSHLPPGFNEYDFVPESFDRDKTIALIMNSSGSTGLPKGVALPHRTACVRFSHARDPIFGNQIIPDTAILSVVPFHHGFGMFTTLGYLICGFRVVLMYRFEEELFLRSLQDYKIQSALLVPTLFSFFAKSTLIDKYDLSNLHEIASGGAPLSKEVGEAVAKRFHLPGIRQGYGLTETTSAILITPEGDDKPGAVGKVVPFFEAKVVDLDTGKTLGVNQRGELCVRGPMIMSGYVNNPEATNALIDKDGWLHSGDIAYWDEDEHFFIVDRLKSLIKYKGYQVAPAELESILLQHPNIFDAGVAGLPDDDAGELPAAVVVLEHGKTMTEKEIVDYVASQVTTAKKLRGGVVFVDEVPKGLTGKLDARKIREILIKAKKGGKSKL

COc1ccccc1CNc1ncnc2ccc(-c3ccoc3)cc12
active: Potency [1] 3.16 µM

CN(C)Cc1ccccc1-c1cc(NCc2cccs2)ncn1
active: Potency [1] 2 µM

COc1ccccc1-c1nccc(NCc2ccccc2)n1
active: Potency [1] 3.98 µM

COc1cccc(-c2ccc3ncnc(NCCc4c[nH]c5ccc(OC)cc45)c3c2)c1
active: Potency [1] 2.51 µM

O=C(Cc1cccs1)NC1C(=O)N2C(C(=O)[O-])=C(C[n+]3ccccc3)CSC12 (stereo not drawn)
inactive: outcome [2] | outcome [3] | Potency [4] | Potency [5] | Potency [6] | Potency [7] | Potency [8] | Potency [9] | Potency [10] | Potency [11] | Potency [12]

O=C(/C=C/c1ccc(O)c(O)c1)OC(Cc1ccc(O)c(O)c1)C(=O)O (stereo not drawn)
inactive: outcome [13] | outcome [14] | Potency [15] | outcome [16] | max response [17] -4.37% | outcome [18] | outcome [19]

CC1(C)SC2C(NC(=O)Cc3ccccc3)C(=O)N2C1C(=O)O (stereo not drawn)
inactive: outcome [20] | outcome [3]

COc1cc2c(cc1OC)C1Cc3ccc(OC)c(OC)c3CN1CC2 (stereo not drawn)
inactive: outcome [20]

O=c1cc(-c2ccc(O)cc2)oc2cc(O[C@H]3OC(CO)C(O)C(O)C3O)cc(O)c12 (stereo partly drawn)
inactive: outcome [13] | outcome [14] | Potency [15] | outcome [16] | max response [17] -0.179% | outcome [18] | outcome [19]

C=C(NC(=O)C(=C)NC(=O)c1csc(C2=NC3c4csc(n4)C4NC(=O)c5csc(n5)C(C(C)(O)C(C)O)NC(=O)C5CSC(=N5)C(=CC)NC(=O)C(C(C)O)NC(=O)c5csc(n5)C3(CC2)NC(=O)C(C)NC(=O)C(=C)NC(=O)C(C)NC(=O)C(C(C)CC)NC2C=Cc3c(C(C)O)cc(nc3C2O)C(=O)OC4C)n1)C(N)=O (stereo not drawn)
inactive: outcome [20]

C#C[C@]1(O)CCC2C3CCC4=C(CCC(=O)C4)C3CC[C@@]21C (stereo partly drawn)
inactive: outcome [20]

COC(=O)C1=CO[C@@H](C)[C@H]2CN3CCc4c([nH]c5ccccc45)[C@@H]3C[C@H]12
inactive: outcome [13] | outcome [14] | outcome [16] | max response [17] -2.56% | outcome [18] | outcome [19]
active: Potency [1] 2 nM and 7.9 nM | Potency [15] 39.8 nM

NC(Cc1c[nH]c2ccccc12)C(=O)O (stereo not drawn)
inactive: outcome [13] | outcome [14] | Potency [15] | outcome [16] | max response [17] 1.56% | outcome [18] | outcome [19]

CC(C)N1CCN(c2ccc(OC[C@@H]3CO[C@@](Cn4cncn4)(c4ccc(Cl)cc4Cl)O3)cc2)CC1
inactive: outcome [2] | outcome [20] | outcome [3] | Potency [4] | Potency [5] | Potency [6] | Potency [7] | Potency [8] | Potency [9] | Potency [10] | Potency [11] | Potency [12]

C[C@@H]1CCC[C@H](C)N1NC(=O)c1ccc(Cl)c(S(N)(=O)=O)c1
inactive: outcome [2] | outcome [20] | outcome [3] | Potency [4] | Potency [5] | Potency [6] | Potency [7] | Potency [8] | Potency [9] | Potency [10] | Potency [11] | Potency [12]

CC(C)(S)[C@H](N)C(=O)O
inactive: outcome [20] inactive [at 4.49 µM] | outcome [3] inactive [at 4.52 µM]

CN1C(CC(=O)c2ccccc2)CCCC1CC(O)c1ccccc1 (stereo not drawn)
inactive: outcome [20] | outcome [3]

COc1ccc2ccc(=O)oc2c1
inactive: outcome [13] | outcome [14] | Potency [15] | outcome [16] | max response [17] 3.31% | outcome [18] | outcome [19]

CC12CC[C@@H]3c4ccc(OS(=O)(=O)O)cc4CC[C@H]3C1CCC2=O (stereo partly drawn)
inactive: outcome [2] | outcome [20] | outcome [3]

C[N+](C)(C)CC(O)CC(=O)O (stereo not drawn)
inactive: outcome [2] | outcome [20] | outcome [3] | Potency [4] | Potency [5] | Potency [6] | Potency [7] | Potency [8] | Potency [9] | Potency [10] | Potency [11] | Potency [12]

C=C[C@](C)(O)CCC=C(C)C
inactive: outcome [13] | outcome [14] | Potency [15] | outcome [16] | max response [17] -3.94% | outcome [18] | outcome [19]

C=C(C)[C@H]1CC=C(C)C(=O)C1
inactive: outcome [13] | outcome [14] | Potency [15] | outcome [16] | max response [17] 1.32% | outcome [18] | outcome [19]

Oc1ccc2c(c1)OCC1(O)Cc3cc(O)c(O)cc3C21 (stereo not drawn)
inactive: outcome [20]

CN(C)CC/C=C1\c2ccccc2CSc2ccccc21
active: Potency [10] 1780 nM
inactive: outcome [2] | outcome [20] | outcome [3] | Potency [4] | Potency [5] | Potency [6] | Potency [7] | Potency [8] | Potency [9] | Potency [11] | Potency [12]

O=c1ccc2ccc(O)cc2o1
inactive: outcome [13] | outcome [14] | Potency [15] | outcome [16] | max response [17] 2.6% | outcome [18] | outcome [19]

Cc1cccc(CNc2ccnc(-c3ccccc3CN(C)C)n2)c1
active: Potency [1] 2.51 µM

CN1[C@@H]2CC[C@H]1CC(OC(=O)[C@@H](O)c1ccccc1)C2 (stereo partly drawn)
inactive: outcome [2] | Potency [4] | Potency [5] | Potency [6] | Potency [7] | Potency [8] | Potency [9] | Potency [10] | Potency [11] | Potency [12]

COCC(=O)N1CCC2(CCN(Cc3ccncc3)CC2)CC1
active: Potency [1] 6.31 µM

CN(C)Cc1ccccc1-c1nc(N(C)Cc2ccco2)c2ccccc2n1
active: Potency [1] 0.794 µM

CN1CCCC[C@@H]1CCN1c2ccccc2Sc2ccc(S(C)=O)cc21 (stereo partly drawn)
inactive: outcome [2] | Potency [4] | Potency [5] | Potency [6] | Potency [7] | Potency [8] | Potency [9] | Potency [10] | Potency [11] | Potency [12]

CN(C)Cc1ccccc1-c1ccc2ncnc(NCc3ccccc3)c2c1
active: Potency [1] 7.94 µM

COc1ccccc1CN1CCC2(CC1)CCN(S(=O)(=O)c1ccccc1)CC2
active: Potency [1] 0.158 µM
